# Results from PubChem BioAssay AID590 (National Center for Advancing Translational Sciences (NCATS), 2007).
# Screen size: about 59,000 compounds; about 6,500 (11%) were called active. Not shown: some 15% with an inconclusive outcome. Rule as the data show it: active = max dye-equivalent concentration above about 10 nM; inconclusive = mostly about 1.1 nM to 9.6 nM; inactive = weaker than that. For the sample, actives were picked, then their nearest neighbours and some compounds at random.
# Assay: qHTS Assay for Spectroscopic Profiling in A350 Spectral Region
# Conditions: Compound autofluorescence, 340/450 nm, Alexa 350 dye-equivalents; hits give high values
row,SMILES,max dye-equivalent concentration
1,O=C1C=C(NCCNc2c(F)c(F)c(CO)c(F)c2F)CCC1,inactive
2,COCCCNC(=O)CCc1nc2cccnc2n1Cc1ccc(OC)cc1,inactive
3,COc1ccc(OC)c(S(=O)(=O)Nc2ccccc2F)c1,75 nM (active)
4,O=S(=O)(CCc1nc2ccccc2o1)c1ccc(Cl)cc1,inactive
5,COc1cc(OC)cc(-c2nc3nc(C)c(CCC(=O)NCc4ccco4)c(C)n3n2)c1,inactive
6,CC1(C)S[C@@H]2[C@@H](NC(=O)[C@@H](N)c3ccccc3)C(=O)N2[C@H]1C(=O)O,44 nM (active)
7,O=C1c2cccnc2C(Nc2ccc(S(=O)(=O)N3CCCCCC3)cc2)N1Cc1ccccc1 (stereo not drawn),inactive
8,COC(=O)c1ccc(N(CC(=O)NC2CCCC2)C(=O)CNC(=O)c2ccco2)cc1,inactive
9,CC(=O)NCCc1ccc(S(=O)(=O)N(C)C2CCS(=O)(=O)C2)cc1 (stereo not drawn),inactive
10,Cc1cc(=O)[nH]c(SCC(N)=O)c1C#N,inactive
11,CC(=O)Oc1ccc2c(C)c(CC(C)O)c(=O)oc2c1 (stereo not drawn),21000 nM (active)
12,Cc1cc(C)cc(NC(=O)C2CCN(c3nc(C)cc(C)n3)CC2)c1,inactive
13,O=C(c1ccc2c(c1)OCCO2)C1CCN(S(=O)(=O)c2cccc(F)c2)CC1,12 nM (active)
14,COc1ccc(OCC(=O)N2CCN(C(=O)COc3ccccc3)CC2)cc1,inactive
15,O=C(Nc1ccccc1)c1cccnc1Nc1ccccc1,inactive
16,O=C(Nc1cccc2c1CCCC2)C1CCN(C(=O)NC2CCCCC2)CC1,inactive
17,COc1ccc(C(=O)Nc2ccc(S(=O)(=O)Nc3onc(C)c3C)cc2)cc1OC,inactive
18,Cc1ccc(S(=O)(=O)c2nc(NCCCn3ccnc3)sc2Cl)cc1,inactive
19,CC(C)NS(=O)(=O)c1ccc(CCC(=O)N2CCOCC2)cc1,inactive
20,Cc1ccc(-c2noc(CN3CCN(Cc4ccccc4)CC3)n2)cc1,inactive
21,CCC(=O)Nc1sc(C(=O)N2CCCCC2)c(C)c1C#N,inactive
22,CO[C@@H]1/C=C\O[C@]2(C)Oc3c(C)c(O)c4c(O)c(c(CN(C)C)c(O)c4c3C2=O)NC(=O)/C(C)=C\C=C[C@@H](C)[C@@H](O)[C@H](C)[C@@H](O)[C@H](C)[C@H](OC(C)=O)[C@@H]1C,inactive
23,O=C(Nn1cnc2ccccc2c1=O)c1ccc(F)cc1Cl,inactive
24,Cc1cc(C)c2cc(CN(Cc3cccs3)Cc3nnnn3CC3CCCO3)c(=O)[nH]c2c1 (stereo not drawn),inactive
25,NC(=NC(=O)c1ccccc1)C1=C(O)CCC1=O,inactive

row,SMILES,max dye-equivalent concentration
1,COC(=O)c1ccccc1NC(=O)c1cncc(Br)c1,inactive
2,CCC(C)n1[nH]c(=O)cc1N (stereo not drawn),inactive
3,NC(=O)C1(N2CCCCC2)CCN(C(=O)c2ccc(C#Cc3ccccc3)o2)CC1,inactive
4,N#CC1=C(N)C(C#N)(C#N)[C@H](c2ccsc2)[C@H]2COCC=C12,17 nM (active)
5,COc1cc(C2C(C(=O)c3ccc(C)o3)=C(O)C(=O)N2Cc2cccnc2)ccc1O (stereo not drawn),inactive
6,Cc1ccc2cccc(O)c2[n+]1[O-],16 nM (active)
7,CN(Cc1ccccc1)c1nc2c(c(=O)[nH]c(=O)n2C)n1CCSc1nc2ccccc2[nH]1,inactive
8,Cc1nn(-c2ccccc2)c(C)c1C(=O)OCC(=O)NC(=O)NC1CCCCC1,inactive
9,Cc1cc(C)cc(NC(=O)N2CCC(NC(=O)c3ccc(F)cc3)CC2)c1,inactive
10,COc1cc2cc(CN(CCN3CCCC3)C(=O)Nc3ccccc3Cl)c(=O)[nH]c2cc1OC,310 nM (active)
11,Cc1ccnc(N2CCN(C(=O)CSc3nc4ccccc4nc3N3CCCCC3)CC2)c1,28 nM (active)
12,N#Cc1c2c(c(N3CCN(CCO)CC3)n3c1nc1ccccc13)CCCC2,23 nM (active)
13,CCCN1C2=C(C(=O)CCC2)C(c2ccc(O)c(Br)c2)C2=C1CCCC2=O,81 nM (active)
14,COc1ccc(-c2c3c(=O)n(C)c(=O)n(C)c3cn2NC(C)=O)cc1,2600 nM (active)
15,CCCCCC(=O)Nc1ccc2oc(-c3ccncc3)nc2c1,29 nM (active)
16,Cc1cnc(NC(=O)CSc2nnc(-c3ccccc3)n2Cc2ccccc2)s1,inactive
17,CCOc1cccc(-c2nnc3sc(COc4ccc(OC)cc4)nn23)c1,inactive
18,CCOC(=O)C1C(=O)NC(N2CCN(c3ccccc3)CC2)=NC1c1ccco1 (stereo not drawn),inactive
19,CN1CCN(CC(O)COCc2ccc3c(c2)OCO3)CC1 (stereo not drawn),inactive
20,COc1ccc(N2C(=O)c3cccc4cccc(c34)C2=O)nn1,160 nM (active)
21,O=C(CSc1nnc(-c2ccncc2)n1C1CCCCC1)Nc1ccccc1,inactive
22,C[C@H](NC(=O)OC(C)(C)C)c1nnc(SCC(N)=O)o1,inactive
23,CCOc1ccccc1-n1c(SCC(=O)N2CCCC2)nnc1-c1ccoc1C,inactive
24,O=C(NCc1ccco1)c1nc2ncccn2n1,inactive
25,C=CCn1c(SCc2nnc(-c3ccccc3)o2)nnc1C(O)c1ccccc1 (stereo not drawn),inactive

row,SMILES,max dye-equivalent concentration
1,CCCn1c(SCC(=O)Nc2cccc(C(=O)OCC)c2)nnc1-c1ccoc1C,inactive
2,O=c1c2ccccc2nnn1CSc1nc2sc3c(c2c(=O)n1CC1CCCO1)CCC3 (stereo not drawn),inactive
3,COc1ccccc1CNc1ncnc2ccc(-c3c(C)noc3C)cc12,inactive
4,O=C(O)C1CC(=O)N(Cc2cccnc2)C1 (stereo not drawn),inactive
5,CC(=O)Nc1ccc(NC(=O)CN2CCCC(C)C2)c(Cl)c1 (stereo not drawn),inactive
6,COc1ccc(Oc2ncc3nc(-c4ccc(F)cc4)c(=O)n(C)c3n2)cc1,inactive
7,Cc1cc(C)nc(N(C#N)CC(=O)Nc2ccccc2)n1,inactive
8,Nc1ncc(-c2cc3ccccc3oc2=O)s1,inactive
9,O=c1c(-c2cccs2)nc2cnc(Oc3ccccc3)nc2n1-c1ccccc1,21 nM (active)
10,COc1ccc(OCCCC(=O)Nc2nnc(C3CCCO3)s2)cc1 (stereo not drawn),inactive
11,Cc1nc(NCCN)c(C#N)c2c1COC(C)(C)C2,16 nM (active)
12,O=C(O)c1cscn1,inactive
13,CC(C)(C)n1nnnc1C(c1cccs1)N(Cc1cccnc1)CC1CCCO1 (stereo not drawn),inactive
14,Brc1ccc(Nc2c3c(nc4ncnn24)CCC3)cc1,inactive
15,Cc1cccc(N)c1SC1CCCCC1O (stereo not drawn),inactive
16,CCCn1c(=O)c2[nH]c(-c3ccc(OCC(=O)NCCN)cc3)nc2n(CCC)c1=O,inactive
17,Cn1cc(-c2nc3cnc(N4CCNCC4)nc3n(CCc3ccccc3)c2=O)c2ccccc21,inactive
18,Cc1noc(C)c1C(=O)OCC(=O)/C=C1\N(C)c2ccccc2C1(C)C,210 nM (active)
19,Cc1cccc2cc(CN(Cc3ccc4c(c3)OCO4)Cc3nnnn3C3CCCC3)c(=O)[nH]c12,inactive
20,O=C(Cn1nnc(-c2ccc3c(c2)OCO3)n1)NCc1ccco1,inactive
21,CN(C)C(=O)c1ccc(-c2cncnc2NC2CCNCC2)cc1,inactive
22,COc1ccc(-c2nc3cnc(Oc4ccccc4)nc3n(Cc3cccs3)c2=O)cc1,12 nM (active)
23,O=c1cnc2cnc(Nc3ccccc3)nc2n1Cc1ccc(F)cc1,inactive
